Hits are enriched below; roughly 7.9% of the tested compounds scored in any of these assays.
FMDV antiviral: High Throughput Screening for Foot and Mouth Disease Virus Antivirals | FMDV antiviral cell-based qHTS | Potency, µM (titrated, usually from 57.9 µM), for inactives: at the top dose activity change, negative = inhibition, actives largely listed as inhibitors | actives 1.2% (n = 410,000) | AID 1159524, 2015; calls by dose curve; tested in HEK293T cells; further: read-out not given here; potency means the concentration at half of the fitted maximal effect; nearly all actives have a fitted effect of over 45% in size
MARV entry inh: qHTS for inhibitors of binding or entry into cells for Marburg Virus; Marburg virus pseudotyped entry inhibition, cell reporter; Potency, µM (top dose mostly 37.8 µM), without a hit: at the highest dose activity change, negative = inhibition, actives largely listed as inhibitors; actives 1.8% (n = 300,000); AID 540276, 2011; calls by dose curve; tested in HEK293 cells; further: potency means the concentration at half of the fitted maximal effect
HCV inh: qHTS Assay for Inhibitors of Hepatitis C Virus (HCV). Huh7.5.1 HCVcc-Cre infection, luciferase reporter, 44 h. Potency, µM (series often up to 41.8 µM), inactives show at the highest dose activity change, negative = inhibition, hits mostly inhibitors. actives 3.4% (n = 340,000); active means well fitted inhibition curve with a large enough effect; inconclusive means small, poorly fitted or top-dose-only effect, or another doubt; inactive means no such curve, though single readings can be large or run the other way; further: potency means the concentration at half of the fitted maximal effect
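Infectious HCV cell culture screen: compound-treated cells (1,000/well, pre-plated 4 h) are infected with HCVcc-Cre at roughly 0.5 moi and grown 44 h. Infection is quantified by luciferase signal after 15 min substrate incubation at room temperature.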
Lassa entry inh: qHTS for Inhibitors of binding or entry into cells for Lassa Virus | Lassa virus pseudotype entry inhibition, cell reporter | Potency, µM (highest dose often 37.9 µM), for the others: at the top dose activity change, negative = inhibition, actives largely listed as inhibitors | actives 1.2% (n = 300,000) | AID 540256, 2011; calls by dose curve; tested in HEK293 cells; further: potency means the concentration at half of the fitted maximal effect; nearly all actives have a fitted effect of over 50% in size
HCMV antiviral: qHTS Assay for inhibitors of the human cytomegalovirus (HCMV); HFF cells, HCMV-luciferase reporter, 72 h; active compounds read low; actives 4.5% (n = 410,000); AID 1259415, 2018; activity change, negative = inhibition, % at 57.5 µM; in the data active means activity change below about -60%; inconclusive means no clear call, values can overlap the other calls; inactive means above about -39%
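HFF cells seeded 16 h at 37C, treated with compounds, infected with luciferase-reporter HCMV at MOI 1 PFU/cell; luciferase read at 72 h post infection, normalized to buffer-only and Salinomycin controls.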
* marks the source's active call; other numbers are inactive results; u = inconclusive; x = no result given; ! = a repeat was not active; [ ] = another dose, or the depositor's remark. On the % scale 0 is the no-effect control and ±100 the full control effect.

SMILES | FMDV antiviral | MARV entry inh | HCV inh | Lassa entry inh | HCMV antiviral
COc1ccccc1Nc1cc(C)nc2c(C)ccc([N+](=O)[O-])c12 | u | u | u | -5% | -67*
CCOC(=O)Cc1csc(NC(=O)Nc2cccc(Cl)c2)n1 | u | -5%[46.1 µM] | u | u | -60*
CCc1ccc(OCC(=O)Nc2ccc(N3CCN(C(=O)c4ccccc4)CC3)cc2)cc1 | -13% | x | 1% | x | -34
CC1=CC(C)(C)Nc2ccc(OC(=O)C(C)N3C(=O)c4ccccc4C3=O)cc21 (centres undefined) | 28µM* | u | u | u | -74*
O=C(CCN1C(=O)C2C3C=CC(C3)C2C1=O)Nc1nccs1 (centres undefined) | -15% | 29% | 25% | 5% | -69*
CCOC(=O)c1c(NC(=O)c2cccs2)sc(C)c1CC | -24% | u | 8.9µM* | -17% | -38
Cc1nnc(Oc2ccccc2)c2ccccc12 | 18% | 21% | u | -16% | -1
CC1(c2ccccc2)NC(=O)N(CC(=O)Nc2nc(-c3ccccn3)cs2)C1=O (centres undefined) | 5% | -3% | u | -14% | 4
O=C(Nc1ccccn1)c1cc2ccccc2o1 | x | u | -10% | 4.6µM* | -4
CC(C)NC(=O)Cn1cc(C(=O)C2CC2)c2ccccc21 | 9% | x | 6% | x | -61*
CO[C@H](C1CCCCC1)[C@H](C)C=CCC(=O)OCCCc1ccccc1 | x | 5%[14.2 µM] | x | u | x
C/C(=N\Nc1nc2ccccc2[nH]1)c1ccc([N+](=O)[O-])cc1 | -19% | -1%[46.1 µM] | 10µM* | u | -18
CC(C)(C)c1cc(CP(=O)(c2ccccc2)c2ccccc2)cc(C(C)(C)C)c1O | u | x | 16µM* | x | -14
O=C(CN1C(=O)C2CCCCN2c2ccc(C(=O)N3CCCC3)cc21)NCc1ccccc1 (centres undefined) | 19% | x | x | -24%[46.1 µM] | -10
COc1ccc(N(C)S(=O)(=O)c2cccc(C(=O)Nc3nnc(C4CC4)s3)c2)cc1 | u | 17%[46.1 µM] | u | u | u
CCOC(=O)c1[nH]c(C)c(C(=O)OCC(=O)NC(=O)NC(C)(C)C)c1C | 9% | -10% | u | 21% | -8
CCN(CC)CCCNC(=O)c1nn(-c2ccc(OC)c(Cl)c2)c(=O)c2c1c1ccccc1n2C | -3% | 8%[46.1 µM] | x | 8%[46.1 µM] | 19
CC(C)[C@@H](OCc1ccccc1)[C@H](C)CO/N=C1/[C@H]2CCn3c(=O)n(-c4ccccc4)c(=O)n3[C@H]2[C@H](O)[C@@H]2O[C@H]12 | x | 25%[14.2 µM] | x | x | x
C[C@H](NC(=O)c1cccc2ccccc12)C(O)c1nc2ccccc2[nH]1 (some centres undefined) | x | x | x | x | -9
CCOc1ccccc1C=NNC(=O)C(=O)NN=Cc1ccccc1OCC | 0% | 25% | -18% | -5% | 9
COC(=O)CN1C(=O)CSc2ccc(S(=O)(=O)N3CCOCC3)cc21 | -5% | x | x | 1%[46.1 µM] | -32
CCc1nnc2c(N3CCN(c4cccc(C)c4)C(C)C3)nc3ccccc3n12 (centres undefined) | -21% | x | x | -20%[46.1 µM] | u
COc1cccc(C2CC(c3c(-c4ccccc4)c4cc(Cl)ccc4[nH]c3=O)=NN2S(C)(=O)=O)c1OC (centres undefined) | u | u | 11µM* | u | -6
Cc1cccc(OCC(=O)Nc2ccc(N3CCN(C(=O)c4ccco4)CC3)cc2)c1 | 16µM* | u | u | u | -68*
CN(C)c1ccc(C2Nc3ccccc3C(=O)N2CCCN2CCOCC2)cc1 (centres undefined) | 2.8µM* | x | 7% | x | 9
SMILES | FMDV antiviral | MARV entry inh | HCV inh | Lassa entry inh | HCMV antiviral
CC(C)C(=O)Nc1ncc(Cc2cccc(Cl)c2)s1 | -20% | u | -9% | -35% | -69*
CCOc1ccc(CCNC(=O)c2cc3c(=O)[nH]c4ccc(C)cc4c3s2)cc1OCC | 0% | u | x | 10%[46.1 µM] | -2
COc1ccc(Nc2nc(N)c([N+](=O)[O-])c(NCCO)n2)cc1 | 19% | u | 0% | -13% | 33
CCOc1ccc(NC(=O)Nc2cccc(C(=O)O)c2)cc1 | 1.6µM* | u | -22% | u | 22
N#C/C(=C(/O)COC(=O)CCC1CCCCC1)c1nc2ccccc2[nH]1 | u | u | 12% | u | -69*
CC(Oc1ccc(Cl)cc1Cl)C(=O)Nc1ccc2oc(-c3ccncc3)nc2c1 (centres undefined) | u | 2.1µM* | 7.1µM* | u | -74*
COn1c(C)c(C)c2c3nonc3ccc21 | -3% | u | u | 18% | -65*
COc1ccccc1COC(=O)N/C=C/c1ccco1 | 20% | -2%[46.1 µM] | -29% | u | 39
CCN(CC)CCNC(=O)C1CCN(S(=O)(=O)c2c(C)noc2/C=C/c2ccccc2F)CC1 | -2% | x | 5.6µM* | u | -78*!
Cc1ccc(NC(=O)c2sc3nc(C)nc(N4CCN(c5ccccn5)CC4)c3c2C)c(C)c1 | -25% | 11µM* | 3% | -26% | u
COc1ccc2c(c1)c(CC(=O)NCc1cc([N+](=O)[O-])ccc1O)c(C)n2C(=O)c1ccc(Cl)cc1 | 40µM* | -10% | u | 8% | x
c1cc(Nc2ncnc3sc4c(c23)CCC4)ccn1 | -16% | -3% | 12% | 18% | -63*
CCOc1ccc(NC(=O)C2CCCN(c3nc(C)cc(C)n3)C2)cc1 (centres undefined) | -5% | u | -14% | -5%[46.1 µM] | -27
CCOc1cc(-c2ccc(OC(=O)c3ccccc3F)cc2)cc(=O)c2c(C)oc(C)c12 | u | 15%[46.1 µM] | x | 1%[46.1 µM] | 64
COc1ccc(C2c3c(-c4ccc(F)cc4)n[nH]c3C(=O)N2c2ccccc2)cc1OC (centres undefined) | u | -21%[46.1 µM] | x | u | -9
Cc1cc(/C=C(\C#N)C(=O)Nc2ccc(F)cc2)c(C)n1-c1ccc(N2CCOCC2)c([N+](=O)[O-])c1 | u | u | u | -34% | -79*
Cc1ccc(C(=O)Nc2cccc([N+](=O)[O-])c2)cc1S(=O)(=O)Nc1cccc(C(=O)O)c1 | 32% | -2%[46.1 µM] | 0% | 14% | -26
COc1ccc(C)cc1NC(=O)CN(Cc1nnc(-c2ccc(Cl)cc2)o1)C1CCCC1 | -2% | u | 7.9µM* | -1% | -8
COc1ccc(N2CCN(c3nc4cc(C)ccc4cc3C=O)CC2)cc1 | -19% | -19%[46.1 µM] | 11µM* | -12% | -25
COc1ccc(OCCOC(=O)c2ccc(F)c(S(=O)(=O)N3CCOCC3)c2)cc1 | u | x | u | x | -38
Cc1cc([N+](=O)[O-])ccc1-c1ccc(C2Nc3ccccc3C(=O)N2O)o1 (centres undefined) | -28% | u | 11µM* | u | -99*
Cn1ncc2c(N3CCN(c4cccc(Cl)c4)CC3)ncnc21 | 16µM* | x | x | u | -11
CN(CCC#N)C(=O)COC(=O)c1ccc2[nH]c3c(c2c1)CCCC3 | 9% | u | u | u | -73*
Cc1ccc(-c2csc(NC(=O)C3=COCCO3)n2)cc1 | -16% | u | u | -27% | 42

Assay outcomes deposited in PubChem BioAssay by National Center for Advancing Translational Sciences (NCATS).
